Screen size: about 2,000 compounds; about 680 (34%) were called active. No stated cut-off is given here; in the data, active means inhibition mostly above about 28% (no sharp cut-off); inactive means mostly below about 22%. Not all results are given here.
Assay: PMA/ionomycin-induced NF-kB reporter inhibitors, 697 retest, confirmation, B-cell NF-kB inhibitor project, cell-based, luminescence, single concentration (AID 449746)
Conditions: 697 B-cell NF-kB luciferase, 16 h, at 4 µM, hits give high values

inhibition, inactive:
COc1ccc(-c2nc(-c3ccccc3)no2)c(OC)c1 -330%, COc1cc(N=Cc2c(O)[nH]c3ccccc23)cc(OC)c1OC 20.8%, COc1ccc(CNC(=O)CNC(=O)c2sc3ccccc3c2Cl)cc1OC 3.3%, Clc1ccc2nc(CSc3ccccc3)cn2c1 -248%, Cc1ccc(OCc2nc3ccccc3n2C)cc1 -216%, Cn1c(-c2ccc(C(F)(F)F)cc2)cc2onc(-c3ccccc3)c2c1=O -301%, Cn1c(-c2ccc(C(=O)c3ccccc3)s2)nc2ccccc21 -249%, Cc1ccc(C(=O)C[n+]2cc(-c3ccccc3)n3c2CCCCC3)cc1 11.4%, CNc1nc(Nc2ccc(C)c(Cl)c2)nc(N)c1[N+](=O)[O-] -231%, Cc1cc2nc(-c3ccc(NC(=O)c4cccnc4)cc3)oc2cc1C -187%, Cn1c(-c2ccc(F)cc2)cc2onc(-c3ccccc3Cl)c2c1=O -244%, O=C(NC(Nc1nc2ccc([N+](=O)[O-])cc2s1)(C(F)(F)F)C(F)(F)F)c1ccccc1 -31.2%, NS(=O)(=O)c1ccccc1NC(=O)c1c(O)c2ccccc2[nH]c1=O -472%, COc1ccc(/C=N\NC(=O)c2sc(N)nc2C)cc1OC 7.5%, COc1ccccc1OCc1nc2ccccc2s1 -319%, CCCNC(=O)c1ccc(N2CCC3(CC2)CC(c2cccc(Br)c2)=NO3)c(NC(=O)c2ccco2)c1 16.6%, Cc1cc(N)n2nc(-c3ccc(C(C)(C)C)cc3)cc2n1 -470%, CCCCCc1ccc(-c2ccc(C(=O)O)cc2)nc1 -165%, COc1ccc(/C=C2\SC(=S)N(CCC(=O)Nc3ccccn3)C2=O)cc1OC 10.2%, COc1cccc(-c2nc3cc(C)ccc3o2)c1 -299%, CC[C@]1(O)CC2CN(CCc3c([nH]c4ccccc34)[C@@](C(=O)OC)(c3cc4c(cc3OC)N(C=O)[C@H]3[C@@](O)(C(=O)OC)[C@H](OC(C)=O)[C@]5(CC)C=CCN6CC[C@]43[C@@H]65)C2)C1 (some centres not stated) -337%, Cc1cccc(Nc2nc(-c3ccccc3)cs2)n1 -201%, O=C(NCCCN1CCOCC1)c1cc(-c2ccc(Cl)cc2)on1 17.5%, C=CCSc1nc(N)cc(=O)[nH]1 -19.9%, COc1ccc(Nc2nc(-c3ccccc3)cs2)cc1 -131%, COc1cccc(/C=C/c2ccc3ccccc3n2)c1OC(C)=O -459%, O=c1[nH]c(-c2ccccc2)c(-c2ccccc2)[nH]1 25.8%, CCC(=O)Nc1ccc2nn(-c3ccc(F)cc3)nc2c1 -298%, Cc1ccc(-n2cc3ccc([N+](=O)[O-])cc3n2)cc1 -341%, O=C(Nc1nc2ccccc2s1)c1ccc2c(c1)OCO2 -466%, CCn1c(O)c(N=NC2=NC(=O)CS2)c2cc(C)ccc21 17.4%, COC(=O)C1=C(C(=O)c2ccc(C)cc2)C(c2ccccc2)n2nnnc2N1 (configuration not stated) 22.4%, COc1cccc(NC(=O)[C@H](Cc2c[nH]c3ccccc23)NC(=O)[C@@H]2Cc3ccccc3CN2)c1 0.1%, CCc1ccc2oc(-c3ccc(N)cc3)nc2c1 -417%, COc1ccc(-n2nnnc2-c2nc3ccccc3s2)cc1 -323%, Cc1cccc(-n2c(C)cc(/C=N\NC(=O)c3cccs3)c2C)c1 -11.6%, CCOC(=O)c1c(-c2ccc(C)cc2C)csc1NC(=O)CSc1nnnn1C -192%, COc1ccc2nc(SCc3ccccc3)nc(C)c2c1 -295%, CC(C)CCNC(=O)c1ccc2c(Cl)c3c(nc2c1)CCC3 -231%, O=C(/C=C/c1ccc(OCc2c(F)cccc2Cl)cc1)N1CCOCC1 -278%, COc1ccc(C2=Nc3cc(C)ccc3OC2)cc1 -255%, C=CCn1c(C)cc(C2=NNC(=NCC)SC2)c1C 2.7%, CC(C)(C)c1ccc(Oc2ccc(N)cc2)cc1 17.2%, COc1cc(/C=N/NC(=O)c2ccc(N3CCCC3=O)cc2)ccc1O -89.1%, CCOc1ccc(N/C=C/C(=O)c2ccccc2)cc1 -272%, COc1ccc(C(=O)NC2CCCc3c2cnn3-c2cccc(C)c2C)c(OC)n1 (configuration not stated) -397%, Cc1ccc(NC(=O)c2cc([N+](=O)[O-])ccc2Cl)c(O)c1 11.5%, Cc1ccc(N/C=C/C(=O)c2ccccc2)cc1C -12.9%, c1ccc2[nH]c(-c3nc4ccccc4[nH]3)nc2c1 -191%, Cc1ccc2cc3cc(C(=O)N4CCCCCC4)oc3nc2c1 -242%, Cc1cc(Nc2cc(N3CCN(C)CC3)nc(Sc3ccc(NC(=O)C4CC4)cc3)n2)n[nH]1 27.8%, COc1ccc(/C=N/Nc2ccccc2C(=O)O)cc1 -12.1%, CCOc1cccc(/C=C/c2ccc3ccccc3n2)c1OC(C)=O -337%, CCOc1ccc(C(c2c(C)[nH][nH]c2=O)c2c(C)[nH][nH]c2=O)cc1OCC 18.2%, COc1ccc(-c2csc(Nc3ccccn3)n2)cc1 -117%, COc1ccc(CNC(=O)[C@@H]2CC=C[C@@H]3CCN(C4CC4)C(=O)[C@@H]32)cc1 6.95%, Fc1ccccc1/C=N/Nc1cc(N2CCCCC2)ncn1 -264%, CC[n+]1cc(C)ccc1/C=C/c1ccc(N(C)C)cc1 17.4%, Clc1ccc(Nc2ccc3ccccc3n2)cc1 -340%, CC(C)CC(=O)N/C(N)=N/c1nc2ccccc2s1 -290%, O=c1c2c(nc3cc(-c4cccc(Cl)c4)[nH]n13)CCCC2 -285%, Cc1cc(N=Nc2ccc3ccccc3c2)ccc1O -266%, CNC(=O)c1ccc(NC(=O)c2cccc(C(F)(F)F)c2)cc1 12.7%, COc1c(C)c2c(c(O)c1C/C=C(\C)CCC(=O)O)C(=O)OC2 -398%

inhibition, active:
Cc1ccc(O)c(NC(=O)COc2cc(C)ccc2C)c1 28.7%, Cc1cccc(C(=O)Nc2ccc(CC(=O)O)cc2)c1 21.7%, C[C@@H]1C[C@@H]2O[C@H]2/C=C\C=C\C(=O)Cc2c(Cl)c(O)cc(O)c2C(=O)O1 79.9%, C=CCOc1ccc(/C=C2\SC(=S)N(CCC(=O)O)C2=O)cc1 54.5%, COc1ccc(C(=O)n2nc(-c3ccc(Cl)cc3)nc2N)cc1OC 46.5%, CC(C)C[C@@H](N)c1nnc(SCC(=O)c2ccc(Cl)cc2)o1 56.2%, C/C(=N\Nc1nc(Nc2ccccc2)nc(N2CCOCC2)n1)c1cccs1 34.2%, Cn1nccc1C(=O)NC1CCCc2c1cnn2-c1ccc(F)cc1F (configuration not stated) 105%, OCCN1CCN(C(=S)c2ccc(-c3ccccc3)cc2)CC1 47%, CCOC(=O)c1cc2c(=O)n3ccccc3nc2n(CC(C)C)c1=NC(=O)c1c(-c2c(F)cccc2Cl)noc1C 33%, CCN1/C(=C\c2ccc3ccccc3[n+]2CC)Sc2cc(C)ccc21 68.5%, O=C(C1CCC1)N1CCN(S(=O)(=O)c2ccc([N+](=O)[O-])cc2)CC1 30.8%, Cn1nccc1C(=O)NC1CCCc2c1cnn2-c1ccccc1F (configuration not stated) 97.9%, Cn1c(=O)cc(SCC(=O)N2CCCC2)c2cc(Cl)ccc21 38.2%, CCCc1nc2c(C)cc(-c3nc4ccccc4n3C)cc2n1Cc1ccc(-c2ccccc2C(=O)O)cc1 28.4%, C/C=C(/C)C(=O)OC1Cc2c(ccc3ccc(=O)oc23)OC1(C)C (configuration not stated) 50.1%, O=C(CN1C(=O)c2ccccc2S1(=O)=O)N1CCc2ccccc21 32.4%, O=C(O)COc1ccc(-c2nccc(-c3cccs3)n2)cc1 55%, O=C(O)CCn1c(O)c(C=C2N=c3ccccc3=N2)sc1=S 58.5%, Cn1c(=O)n(C)c2cc(C(=O)Nc3ccc4c(c3)OCO4)ccc21 35.1%, CCNC(=O)CCc1nc(-c2ccc(C(C)(C)C)cc2)no1 79.3%, OCCCNc1nccc(-c2cc(Nc3cccc(Cl)c3)ncn2)n1 85.9%, CCOc1cc(C(=O)N2CCc3cc(OC)c(OC)cc3C2)ccc1OC(F)F 43.5%
